Assay results published in PubChem BioAssay (NCATS).
The source made the active and inactive calls. Calls come from the whole dose curve; as a rule, active = well fitted curve in the direction sought with a large enough effect (not every such curve was filed as active); inconclusive = small, poorly fitted or top-dose-only effect, or effect the other way, or another doubt; inactive = no such curve, though single readings can be large or run the other way.

These compounds were tested against Pyruvate kinase PKM (Homo sapiens) (UniProt P14618) (assay: qHTS Assay for Activators of Human Muscle Pyruvate Kinase (AID 954)). Conditions: purified human muscle pyruvate kinase, luciferase-coupled luminescence, 1 h; series mostly up to 57.5 µM.
How it was run: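 PKM2, human, >95% pure, 0.1 nM; PEP 0.5 mM (Km), ADP 0.1 mM; 50 mM imidazole pH 7.2, 50 mM KCl, 0.01% Tween 20, 0.05% BSA; 1 h RT; luciferase luminescence readout.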

Pyruvate kinase PKM (Homo sapiens), sequence (P14618 whole entry, looked up): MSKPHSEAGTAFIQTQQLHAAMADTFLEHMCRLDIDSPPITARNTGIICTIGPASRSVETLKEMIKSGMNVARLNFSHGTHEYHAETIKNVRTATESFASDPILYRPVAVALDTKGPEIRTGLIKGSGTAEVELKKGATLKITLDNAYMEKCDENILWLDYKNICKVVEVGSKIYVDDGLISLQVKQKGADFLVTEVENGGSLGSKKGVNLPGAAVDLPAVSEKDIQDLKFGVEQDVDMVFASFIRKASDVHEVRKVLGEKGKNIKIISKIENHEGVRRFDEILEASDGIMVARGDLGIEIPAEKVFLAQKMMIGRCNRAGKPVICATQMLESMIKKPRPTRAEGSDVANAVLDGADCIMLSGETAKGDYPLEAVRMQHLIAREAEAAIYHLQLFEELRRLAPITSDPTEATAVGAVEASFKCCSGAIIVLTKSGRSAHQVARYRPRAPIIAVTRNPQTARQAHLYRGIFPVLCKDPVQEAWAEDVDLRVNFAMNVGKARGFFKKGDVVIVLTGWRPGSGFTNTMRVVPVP

| SMILES | outcome |
| --- | --- |
| CC[N+](C)(C)c1cccc(O)c1 | inactive |
| C[C@]12CCC(=O)C=C1CC[C@@H]1[C@@H]2C(=O)C[C@@]2(C)[C@H]1CC[C@]2(O)C(=O)CO | inactive |
| C(=C\c1ccccc1)/CN1CCN(C(c2ccccc2)c2ccccc2)CC1 | inactive |
| N[C@@H](COP(=O)(O)O)C(=O)O | inactive |
| CCNC(=O)N1CCN(CCCC(c2ccc(F)cc2)c2ccc(F)cc2)CC1 | inactive |
| NC(N)=NC(=O)Cc1c(Cl)cccc1Cl | inactive |
| C[C@]12CCC(=O)C=C1CC[C@@H]1[C@@H]2CC[C@@]2(C)[C@H]1CC[C@]2(O)C(=O)CO | inactive |
| C[N+](C)(C)CCCCCCCCCC[N+](C)(C)C | inactive |
| c1cnc(N2CCN(Cc3ccc4c(c3)OCO4)CC2)nc1 | inactive |
| NCCCNCCSP(=O)(O)O | inactive |
| CC(C)NNC(=O)c1ccncc1 | inactive |
| Cc1nc2c([nH]1)c(=O)n(C)c(=O)n2Cc1ccco1 | inactive |
| CN1CCN(CC(=O)N2c3ccccc3C(=O)Nc3cccnc32)CC1 | inactive |
| O=C(O)CN(CCN(CC(=O)O)CC(=O)O)CCN(CC(=O)O)CC(=O)O | inactive |
| c1cc(CN2CCCCC2)cc(OCCCNc2nc3ccccc3s2)c1 | inactive |
| CN(C)C(=O)Oc1ccc[n+](C)c1 | inactive |
| CN(C)CCN(Cc1cccs1)c1ccccn1 | inactive |
| CCN(CC)CCNC(=O)c1ccc(NC(C)=O)cc1 | inactive |
| O=C1CC2(CCCC2)CC(=O)N1CCCCN1CCN(c2ncccn2)CC1 | inactive |
| O=C(O)CP(=O)(O)O | inactive |
| CC1=C(C)C(=O)C(CCCCC#CCCCC#CCO)=C(C)C1=O | inactive |
| OCCN1CCN(CCCN2c3ccccc3C=Cc3ccccc32)CC1 | inactive |
| CC(C)[N+](C)(CCOC(=O)C1c2ccccc2Oc2ccccc21)C(C)C | inactive |
| CCc1c(C)[nH]c2c1C(=O)C(CN1CCOCC1)CC2 (centres undefined) | inactive |
| C[n+]1cc2c3c(ccc2c2ccc4cc5c(cc4c21)OCO5)OCO3 | inactive |
| Cc1ccc(Cl)c(Nc2ccccc2C(=O)O)c1Cl | inactive |
| Nc1ncn([C@@H]2O[C@H](CO)[C@@H](O)[C@H]2O)c(=O)n1 | inactive |
| CN/C(=C\[N+](=O)[O-])NCCSCc1ccc(CN(C)C)o1 | inactive |
| C[N+](C)(C)CCOC(=O)CCC(=O)OCC[N+](C)(C)C | inactive |
